About 79,000 compounds went through this panel and 15% of them were active in at least one assay; those are over-represented in the sample as a whole. Active and inactive are the calls of the source. No stated cut-off is given here; in the data, active means growth inhibition above about 70%; inactive means the rest. Where a SMILES comes first, the peptide text is derived from it.
Experiments:
[1] = NCI Yeast Anticancer Drug Screen. Data for the rad50 strain (AID 155);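 further: 0% = growth of vehicle-only cultures of the same strain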; conditions: S. cerevisiae rad50 strain growth inhibition; at 50.0 µM; active compounds read high
Summary of the method: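 Growth of the mutant yeast was measured after compound exposure and referenced to vehicle-treated cultures.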

[2] = NCI Yeast Anticancer Drug Screen. Data for the mec2-1 strain (AID 157); conditions: S. cerevisiae mec2-1 strain, at 50.0 µM, active compounds read high
Summary of the method: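 Mutant yeast (mec2-1) grown with compound; growth inhibition relative to vehicle control reported.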

[3] = NCI Yeast Anticancer Drug Screen. Data for the sgs1 mgt1 strain (AID 161);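 further: 0% = growth of cultures given vehicle only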; conditions: S. cerevisiae sgs1 mgt1 strain, at 50.0 µM, active compounds read high
Summary of the method: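 This yeast growth screen uses a strain with defined DNA-repair lesions; compound-treated growth is compared with vehicle-treated growth.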

[4] = NCI Yeast Anticancer Drug Screen. Data for the cln2 rad14 strain (AID 165);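 further: 0% = growth equal to vehicle treated cultures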; conditions: S. cerevisiae cln2 rad14 strain, at 50.0 µM, active compounds read high
Summary of the method: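 Readout is yeast growth inhibition versus vehicle-treated controls, using a strain with cln2 and rad14 alterations exposed to compound.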

[5] = NCI Yeast Anticancer Drug Screen. Data for the bub3 strain (AID 167); conditions: S. cerevisiae bub3 mutant strain, at 50.0 µM, active compounds read high
Summary of the method: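 Whole-cell yeast assay. The mutant strain was incubated with compounds, and growth inhibition was determined by comparison with vehicle-treated cells.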

[6] = NCI Yeast Anticancer Drug Screen. Data for the mlh1 rad18 strain (AID 175); conditions: S. cerevisiae mlh1 rad18 strain growth inhibition; at 50.0 µM; active compounds read high
Summary of the method: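 Genetically defined yeast (DNA repair-deficient) exposed to compounds; growth inhibition determined relative to vehicle.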

Measured: growth inhibition

COc1ccc([N+](=O)[O-])c(OC)c1
inactive: [1] 4.4% | [2] -19.1% | [3] -30.9% | [4] 17.2% | [5] -23.4% | [6] 9.05%

CC(C)=CC1C(C(=O)O)C1(C)C (stereo not drawn)
inactive: [1] 5.55% | [2] -13.2% | [3] 3.35% | [4] -2.95% | [5] 8.4% | [6] 10.2%

CCCC(=O)Nc1cc(C(=O)O)cc([N+](=O)[O-])c1
inactive: [1] 2.05% | [2] -15.6% | [3] 4.8% | [4] -26.2% | [5] 22.5% | [6] -4.45%

Clc1cc(Cl)c(SSc2cc(Cl)c(Cl)cc2Cl)cc1Cl
inactive: [1] -11.6% | [2] 1.15% | [3] -18.1% | [4] -71.5% | [5] 0.75% | [6] -22.6%

Cc1ccc(N2CCN(c3ccc(C)cc3)C2=C2N(c3ccc(C)cc3)CCN2c2ccc(C)cc2)cc1
active: [1] 78.5%
inactive: [2] 20.4% | [3] 56.5% | [4] 34.1% | [5] 37.1% | [6] 19.6%

C[N+](C)(CCNCC(N)=O)CC(N)=O
inactive: [1] -17.6% | [2] -4.2% | [3] -19.1% | [4] -9.95% | [5] 5.15% | [6] -1.5%

N#Cc1c(N)nc(N)nc1Nc1ccc(Cl)cc1
inactive: [1] 13.6% | [2] -8.7% | [3] 9.25% | [4] 26.9% | [5] -5.8% | [6] 25.6%

COC(SC)(C(=O)O)c1cc(-c2c(Cl)cccc2Cl)no1 (stereo not drawn)
inactive: [1] -5.4% | [2] -6.8% | [3] -9.35% | [4] -11.4% | [5] 12.2% | [6] -1%

CCC(C)C(N)C(=O)NC(C(=O)O)C(C)C (stereo not drawn) (H-Ile-Val-OH; configuration not given here)
inactive: [1] -32.4% | [2] -13.6% | [3] -0.2% | [4] -41.9% | [5] -0.25% | [6] -0.4%

Cc1cc(C)c2[nH]c(=O)c(C)c(C)c2c1Br
inactive: [1] -0.5% | [2] 5.55% | [3] -7.2% | [4] -16.6% | [5] -1.3% | [6] -0.25%

COC1OC(COC(c2ccccc2)(c2ccccc2)c2ccccc2)C2SC12 (stereo not drawn)
inactive: [1] 23.9% | [2] 10% | [3] -1.05% | [4] 14.2% | [5] 4.8% | [6] 17.6%

CC(C)N(CC(=O)O)CC(=O)O
inactive: [1] -0.95% | [2] -13.4% | [3] -21.1% | [4] -5% | [5] -22.9% | [6] -16.4%

COC(=O)c1ccc(OC(=O)Nc2ccc(Br)cc2)cc1
inactive: [1] 11.3% | [2] 26.4% | [3] 27% | [4] -4.2% | [5] 37.2% | [6] 19.9%

O=C1OC(c2ccccc2Cl)Sc2ccccc21 (stereo not drawn)
inactive: [1] -3.25% | [2] 25.1% | [3] 20.1% | [4] -30.7% | [5] 55.8% | [6] 32.8%

CC(C)(C)CC(C)(C)N1CNC(=S)NC1
inactive: [1] 19% | [2] -1.95% | [3] 18.3% | [4] 10.8% | [5] 21.8% | [6] 16.8%

O=c1cc(NCc2cccc3ccccc23)[nH]c(=O)[nH]1
inactive: [1] 4.45% | [2] 24.1% | [3] -5.25% | [4] -10.1% | [5] -0.75% | [6] -7.1%

CN(C)CCC(O)c1ccccc1 (stereo not drawn)
inactive: [1] 7.2% | [2] -1.25% | [3] 2.2% | [4] -20.5% | [5] -6.2% | [6] -22.6%

ON=C(C1CCCCC1)C1CCCCC1
inactive: [1] -7.35% | [2] -29.1% | [3] -13% | [4] -37.6% | [5] -18.3% | [6] -32.9%

Cn1nc2ccccc2cc1=O
inactive: [1] 20.7% | [2] 2.65% | [3] -2.1% | [4] 14.2% | [5] 10.8% | [6] 14.9%

COc1ccc2oc3cc(NCCN(C)C)ccc3c(=O)c2c1
inactive: [1] -4.65% | [2] -21.7% | [3] -25.6% | [4] 15.9% | [5] -19.9% | [6] -19.3%

NC(=O)N1CCCC1
inactive: [1] -1.65% | [2] 13.1% | [3] -3.7% | [4] 7.7% | [5] 9.45% | [6] 2.15%

CCC(=O)Oc1ccc(OCc2ccccc2)cc1
inactive: [1] -28.3% | [2] -57.8% | [3] -31.4% | [4] -4% | [5] -16.9% | [6] -25.9%

O=C(CSc1nnc(Cc2ccccc2)o1)Nc1ccccc1
inactive: [1] -28.1% | [2] 0.05% | [3] -38.6% | [4] -13.3% | [5] -35.5% | [6] -27.1%

[N-]=[N+]=NCC1OCC(O)C(OCc2ccccc2)C1OCc1ccccc1 (stereo not drawn)
inactive: [1] -8.6% | [2] -10.4% | [3] -3.75% | [4] -11.8% | [5] -10.4% | [6] 3.3%

CCn1c(=O)c(C#N)c2n(CC)c3cc(C)c(C)cc3n2c1=O
inactive: [1] -13.5% | [2] -2.9% | [3] -11% | [4] -24.2% | [5] -31.3% | [6] -20.4%

O=C(O)c1cc(-c2cccs2)c(C(=O)O)s1
inactive: [1] -4.2% | [2] 5.35% | [3] -18.2% | [4] -19.1% | [5] -11.1% | [6] 2.1%

ClC1=C(Cl)C2(Cl)CC1(Cl)C1CCCCC12 (stereo not drawn)
inactive: [1] 18.9% | [2] -10.4% | [3] 21.4% | [4] -17.4% | [5] 16.6% | [6] -10.6%

CN=C(NC)C(c1ccccc1)c1ccccc1
inactive: [1] -0.5% | [2] -9.7% | [3] -5.7% | [4] -15.8% | [5] -5.8% | [6] -9.3%

O=[N+]([O-])c1ccc(OCC#CCOc2ccc([N+](=O)[O-])c(C(F)(F)F)c2)cc1C(F)(F)F
inactive: [1] 31.4% | [2] -13.6% | [3] -0.2% | [4] 4.65% | [5] -2.3% | [6] -3.75%

CCOC(=O)c1ccc(C(=N)N)cc1
inactive: [1] 8.4% | [2] 2.2% | [3] 11% | [4] -15.2% | [5] 11.2% | [6] 5.55%

Cc1ccc(C(=O)c2cc3c([nH]c4ccccc43)c(C)c2C(=O)O)cc1
inactive: [1] 15.8% | [2] -9.55% | [3] -5.1% | [4] 28.6% | [5] 21.5% | [6] 21.1%

CCN(CC)CCC(O)(Cc1ccccc1)c1cccc(Cl)c1 (stereo not drawn)
inactive: [1] 21.6% | [2] 7.95% | [3] 5.75% | [4] -67.5% | [5] 16.6% | [6] 21.4%

Nc1nc(=S)c2[nH]cnc2[nH]1
inactive: [1] -19.6% | [2] -4.95% | [3] -21.4% | [4] -91.7% | [5] 9.55% | [6] -125%

CSc1ccc(NC(=O)Nc2ccc(Nc3ccccc3)cc2)cc1
inactive: [1] -0.95% | [2] 29.8% | [3] 15.1% | [4] -11.9% | [5] 14.2% | [6] 23.3%

COc1ccc(COC(=O)Nc2cccc(Cl)c2C)cc1
inactive: [1] -1.2% | [2] 8.95% | [3] 14.8% | [4] -25.7% | [5] -8.85% | [6] -3.2%

O=S(=O)(Oc1ccc(Cl)cc1)c1ccc(Br)cc1
inactive: [1] 10.7% | [2] 32.7% | [3] 47.1% | [4] 8.8% | [5] 39.4% | [6] 25.3%

O=C1NC(N2CCCCC2)=N/C1=C\c1ccccc1
inactive: [1] 25.7% | [2] -8.45% | [3] -6.1% | [4] 23.7% | [5] -10.5% | [6] -16.4%

COc1ccc(C(O)C(O)(c2ccccc2)c2ccc(OC)cc2)cc1 (stereo not drawn)
inactive: [1] -6.05% | [2] -4.1% | [3] -6.3% | [4] -19.1% | [5] 19.9% | [6] -11.6%
